Laboratory results reported in PubChem BioAssay AID1672 (Johns Hopkins Ion Channel Center, 2009).
The whole screen tested about 310,000 compounds, of which about 2,600 (0.84%) were called active. Shown is part of a subset that was picked to be rich in actives. Unmarked numbers belong to inactive results.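 How the source made its calls: active means fluorescence ratio B-score at or below minus 3 SD of library scores, with starting-brightness B-score within 2 SD (cut at about -4.2 in these data); inactive means the rest.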

Biological target: Inward rectifier potassium channel 2 (Mus musculus) (UniProt P35561)
Sequence (P35561 whole entry, looked up): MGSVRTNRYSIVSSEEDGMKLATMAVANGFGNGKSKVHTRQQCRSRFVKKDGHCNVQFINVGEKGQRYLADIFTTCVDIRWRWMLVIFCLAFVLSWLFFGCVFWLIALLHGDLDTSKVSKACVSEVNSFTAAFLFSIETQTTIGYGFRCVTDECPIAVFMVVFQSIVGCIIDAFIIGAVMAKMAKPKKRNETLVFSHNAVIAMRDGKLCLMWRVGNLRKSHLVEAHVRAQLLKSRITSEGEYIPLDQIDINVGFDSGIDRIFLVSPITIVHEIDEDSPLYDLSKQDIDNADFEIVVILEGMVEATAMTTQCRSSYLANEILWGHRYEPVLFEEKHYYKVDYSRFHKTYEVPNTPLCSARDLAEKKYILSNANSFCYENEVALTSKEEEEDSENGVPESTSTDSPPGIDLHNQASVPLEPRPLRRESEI
Test: inhibitors of mouse Kir2.1 inward-rectifier potassium channel (AID 1672);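 further: channel flux triggered by added potassium and thallium sulfate stimulus; B-score of peak minus minimum fluorescence over baseline after thallium stimulus; more negative B-score means stronger Kir2.1 block with less thallium influx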
Settings: HEK293-Kir2.1, FluxOR thallium flux fluorescence; at 10 µM; active compounds read low

SMILES | B-score
CC(=O)OC(C(=O)NC1CCCCC1)c1ccccc1 (stereo not drawn) | -0.67
CC(Nc1nc(N2CCOCC2)nc2ccccc12)c1ccccc1 (stereo not drawn) | -0.41
O=C(/C=C/c1ccc(Cl)cc1Cl)c1cccnc1 | -4.49 (active)
Cc1ccc(N2CC(C(=O)N3CCC4(CC3)CC(=O)c3ccccc3O4)CC2=O)cc1C (stereo not drawn) | 0.05
CCN(CC)C(=O)CC(c1ccc2c(c1)OCO2)c1c(OC)cc(OC)c2c(-c3ccccc3)cc(=O)oc12 (stereo not drawn) | 1.58
COc1ccccc1CN1CCN(C(c2ccccc2)c2ccccc2)CC1 | -0.07
COc1ccc(NC(=S)NCCN2CCC(C)CC2)cc1 | -1.95
O=C(/C=C/c1ccc2c(c1)OCO2)NCc1ccc(F)cc1 | -0.53
CN(CC#CCC(c1ccccc1)c1ccccc1)C(C)(C)C | -5.14 (active)
O=C(COC(=O)c1cccs1)Nc1ccccc1Cl | -0.93
Cn1c(-c2ccco2)nc2cc3ccccc3cc21 | 0.04
CN1c2ccccc2-c2nc3ccccc3n2C1c1ccco1 (stereo not drawn) | -4.99 (active)
CCCCOC(=O)CNc1nnc(SCC(=O)OCC)[nH]c1=O | -5.69 (active)
Cc1ccc2c(C)c(C(=O)N3CCN(c4ccncc4)CC3)oc2c1C | -0.57
S=C(Nc1ccc(Br)cc1Cl)NC1CCN(Cc2ccccc2)CC1 | -0.65
O=C(NCCc1c[nH]c2ccccc12)c1cccc(Br)c1 | -0.14
CC(C)N(C(=O)c1ccc(-c2ccccc2F)cc1)C(C)C | -0.06
CC(C)(C)NCC(O)COc1cccc2[nH]c(=O)[nH]c12 (stereo not drawn) | 1.46
CCOC(=O)c1c(C)[nH]c(C)c1S(=O)(=O)N(C)CC(=O)Nc1ccccc1C | -0.21
COc1ccc(-c2nc3ccccc3c(=O)n2CCc2ccc(O)cc2)cc1 | 0.02
Cn1ccsc1=NC(=O)c1cc(S(=O)(=O)N2CCOCC2)ccc1Cl | -1.21
O=C1[C@H]2[C@@H](c3ccc(Cl)cc3)N3C(=O)N(c4cccc(F)c4)C(=O)[C@@]3(Cc3ccccc3)[C@H]2C(=O)N1C1CCCCC1 | 1.66
Nc1ccccc1SCc1cc([N+](=O)[O-])cc2c1OCOC2 | -4.96 (active)
O=c1[nH]c(/C=C/c2cccc(Br)c2)nc2ccccc12 | 0.39
CN(C)CC(O)COc1ccc(C(C)(C)c2ccc(OCC(O)CN(C)C)cc2)cc1 (stereo not drawn) | -2.29

SMILES | B-score
COc1ccccc1CNS(=O)(=O)c1ccc2c(c1)NC(=O)CS2 | -3.14
COc1ccc(S(=O)(=O)NCc2cccnc2)cc1NC(=O)c1ccc(C)cc1 | -1.69
CC1(C)C=Cc2c(ccc3c2OC[C@@H](c2ccc(O)cc2O)C3)O1 | 0.26
OCc1ccc(-c2ccccc2)c(-c2ccccc2)c1 | -1.83
COc1ccc(CNC(=O)C(=O)N2CCC3(CC2)OCCN3S(=O)(=O)c2ccc(C)cc2)cc1 | 0.4
CC(C)(C)NCc1cc(Br)ccc1OC1CCCC1 | -4.79 (active)
Cc1ccc(-c2nn(-c3ccc(F)cc3)cc2C(=O)NCC(c2cccs2)N2CCOCC2)cc1 (stereo not drawn) | 1.38
CCOc1ccc(S(=O)(=O)Nc2cccc(C(=O)NCC3(N4CCCCC4)CCCCC3)c2)cc1 | -0.12
COc1ccccc1OCC(O)CN1CCOCC1 (stereo not drawn) | 1.4
CC1CN(C(=O)COC(=O)c2cccc(NS(=O)(=O)c3ccccc3)c2)CC(C)O1 (stereo not drawn) | -4.76 (active)
Cc1ccccc1NC(=O)NCC1CCN(Cc2cccc(Cl)c2)CC1 | -0.23
CC(C)Oc1ccc(S(=O)(=O)N2CCOCC2)cc1NC(=O)C1CSC2(C)CCC(=O)N12 (stereo not drawn) | -0.2
COc1ccc(Nc2ncnc3sc(-c4ccccc4)cc23)c(OC)c1 | 0
CC(=O)c1ccc(S(=O)(=O)NC2CC(=O)N(c3ccc4c(c3)OCCO4)C2)cc1 (stereo not drawn) | 2.09
Cc1nnc(SCC(=O)NCCOc2ccc(Cl)cc2)n1-c1ccccc1 | -0.16
COc1ccccc1OCC(=O)Nc1ccccc1C(=O)NC1CC1 | -0.05
CCN(CC)CCOCCOc1ccc(Cl)c2ccccc12 | -2.53
c1ccc(CSc2nnc(-c3ccco3)n2Cc2ccccc2)cc1 | -8.28 (active)
COc1ccc(C(CNCC(=O)Nc2ccccc2F)N(C)C)cc1 (stereo not drawn) | -0.53
Cc1ccc(C)c(-c2nnc(NC(=O)CS(=O)(=O)c3ccccc3)o2)c1 | 1.4
CC(C)(C)c1cc2cccnc2n1Cc1ccccc1 | -3.38
O=C(Nc1ccc2nc3n(c(=O)c2c1)CCCC3)c1ccc(Cl)nc1 | -0.4
CCCC[C@@H]1CN=C(N)N1CCCC | 0
CCCC(O)(c1ccc(OC)cc1)C(CN(C)C)c1ccccc1 (stereo not drawn) | -2.85
O=C(CSc1nnc(-c2cccnc2)n1Cc1ccco1)c1ccc(Cl)c(Cl)c1 | -0.81

SMILES | B-score
O=C(Nc1cccc(-c2cccc(Cl)c2)c1)C1CCN(C2CCC2)CC1 | -4.84 (active)
COc1ccc(S(=O)(=O)NCCc2c[nH]c3ccccc23)cc1OC | -1.99
COc1ccccc1NC(=O)C(C)OC(=O)c1ccc(-n2cnnn2)cc1 (stereo not drawn) | 1.19
CC1CN(C(=O)CCC(=O)NC2CCN(Cc3ccccc3)CC2)c2ccccc2O1 (stereo not drawn) | 2.27
CCC(C)NC(=O)c1ccc(N2CCC3(CC2)OCCO3)c([N+](=O)[O-])c1 (stereo not drawn) | 0.4
Cc1ccc(-c2nn(-c3ccccc3)cc2C(=O)NCCCN2CCCC2=O)cc1 | -0.8
CCOC(=O)c1c(NC(=O)CSc2nnc(C)c(=O)[nH]2)sc2c1CCC2 | 1.75
COc1ccccc1C(=O)N1CC2(C)CC1CC(C)(C)C2 (stereo not drawn) | -0.99
CCc1cccc(C)c1NC(=O)COC(=O)CNC(=O)c1cccs1 | -0.01
CCOCCCNCc1cc(Br)ccc1OCC | -0.16
O=C1CSc2ccc(S(=O)(=O)NCc3ccccc3)cc2N1 | -1.97
CC(CN1CCCCC1)c1ccccc1 (stereo not drawn) | -0.88
CSc1ccc(CN(C)CC(=O)NCc2ccc(F)cc2)cc1 | -4.3 (active)
NC(=O)c1cc(S(=O)(=O)NCCCc2ccco2)cs1 | -1.45
CC1CCC2(CC1)NC(=O)N(CC(=O)c1ccc3c(c1)OCO3)C2=O (stereo not drawn) | 0.27
CCOc1cc2ccccc2cc1C(=O)Nc1ccccn1 | 1.1
CCC(Cc1ccccc1)NS(=O)(=O)c1ccc2c(c1)NC(=O)CS2 (stereo not drawn) | -7.18 (active)
CCOc1ccc(NC(=O)CN(C)C(=O)COc2cccc(CC)c2)cc1OCC | -1.11
CCCc1nc(SCC(=O)Nc2ccc(S(=O)(=O)N(C)C)cc2)c2ccccc2n1 | 0.71
CC(=O)NC(C)c1nc2ccccc2n1Cc1ccccc1F (stereo not drawn) | -2.56
O=C1[C@H]2[C@@H](c3ccc(F)cc3)N3C(=O)N(c4ccc(C(F)(F)F)cc4)C(=O)[C@@]3(Cc3ccccc3)[C@H]2C(=O)N1C1CCCCC1 | -0.87
Cc1cc(C)c(C)c(S(=O)(=O)Nc2ccc(O)cc2)c1C | -9.99 (active)
COc1ccc(C(=O)OCC(=O)c2ccc(Cl)s2)c(OC)c1OC | 1.46
CN(C)S(=O)(=O)c1cccc(C(=O)OCC(=O)N2CCCC2=O)c1 | 0.88
COc1ccc(N(Cc2ccccc2)S(=O)(=O)c2cccc(C(=O)O)c2)cc1 | -0.29

SMILES | B-score
C=CCNC(=S)N/N=C/c1ccc(OCc2ccccc2)cc1 | -1.45
c1ccc(-c2ccc(OCCN3CCOCC3)cc2)cc1 | -0.1
CCCC(=O)N1CCc2[nH]c3ccccc3c2C1 | 0.74
CC1CC(=S)Nc2ccccc2N1Cc1ccccc1 (stereo not drawn) | -4.8 (active)
C=CCN(c1ccc(Cl)cc1)S(=O)(=O)c1cccc(C(=O)OCC(=O)N(C)C)c1 | -4.24 (active)
Cn1c(CO)cnc1SCc1ccccc1 | 0.48
CC(NC(=O)CCCC1CCCCC1)c1ccc(S(N)(=O)=O)cc1 (stereo not drawn) | -5.32 (active)
CCCCCCCCn1c2c(c(=N)c3c1CCC3)CCCC2 | -14.8 (active)
O=S(=O)(O)Oc1c[nH]c2ccccc12 | 0.01
O=C(CCl)N(Cc1cccc([N+](=O)[O-])c1)c1cccc(Cl)c1 | -5.7 (active)
N=c1c2c(-c3ccccc3)c(-c3ccccc3)oc2ncn1Cc1ccco1 | 1.16
COc1ccc(CNC(=O)C2CCCC2)cc1 | 1.06
CCN(CC(=O)Nc1cc(Cl)ccc1C)C(=O)CSCc1ccc(C)cc1 | -4.45 (active)
CCN(CC(=O)Nc1cc(Cl)ccc1C)C(=O)Cn1c(=O)cnc2ccccc21 | -0.02
CC(=O)Nc1cccc(C(=O)OCC(=O)Nc2nnc(-c3ccccc3)o2)c1 | -2.17
CC(=O)c1cc(CN2CCC(C(=O)Nc3cccc(-c4cscn4)c3)CC2)cs1 | -2.25
CCOc1ccccc1-c1nc(CN2CCC(C(=O)N3CCOCC3)CC2)c(C)o1 | 0.57
Cc1cc(OCCN2CCCC2)cc(C(C)C)c1 | -4.28 (active)
CC1CN(CCCOc2ccccc2-c2ccccc2)CC(C)O1 (stereo not drawn) | -4.04
CN(C)S(=O)(=O)c1cccc(-c2nn(-c3ccccc3)cc2/C=C2\SC(=S)N(CC(=O)O)C2=O)c1 | 0.81
COc1ccccc1NS(=O)(=O)c1ccc(C(=O)N2CCN(c3ccccc3O)CC2)cc1 | -0.57
COc1cc(/C=N/O)cc(Br)c1OS(=O)(=O)c1ccc(C)cc1 | -10.4 (active)
COc1ccc(CCN=C2SCC(=O)N2Cc2ccccc2)cc1OC | -8.95 (active)
